Inconclusive results are not listed. Where a call stands in place of a potency, no number is given. The source made the active and inactive calls. Calls follow the shape of the dose curve; as a rule, active = well fitted antagonist curve with a large enough effect in the main read-out, with a control signal flat; inconclusive = small, poorly fitted or top-dose-only effect; inactive = no such curve, though single readings can be large or run the other way.
target: Neuropeptide S receptor (Homo sapiens) (UniProt Q6W5P4); assay: Confirmation Concentration-Response Assay for Antagonists of the Neuropeptide S Receptor: Calcium Signal Transduction; details: CHO-NPSR cells, NPS-induced calcium flux, FDSS; series mostly up to 19.3 µM
How it was run: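 CHO cells stably expressing human NPSR, loaded with calcium dye; compounds added, then stimulated with NPS (60 nM in stimulation reagent). Fluorescence (Ex 480, Em 520–560 nm) recorded kinetically on FDSS; AC50 from Hill fit.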

Chain of Neuropeptide S receptor (Homo sapiens) (Q6W5P4 whole entry, looked up): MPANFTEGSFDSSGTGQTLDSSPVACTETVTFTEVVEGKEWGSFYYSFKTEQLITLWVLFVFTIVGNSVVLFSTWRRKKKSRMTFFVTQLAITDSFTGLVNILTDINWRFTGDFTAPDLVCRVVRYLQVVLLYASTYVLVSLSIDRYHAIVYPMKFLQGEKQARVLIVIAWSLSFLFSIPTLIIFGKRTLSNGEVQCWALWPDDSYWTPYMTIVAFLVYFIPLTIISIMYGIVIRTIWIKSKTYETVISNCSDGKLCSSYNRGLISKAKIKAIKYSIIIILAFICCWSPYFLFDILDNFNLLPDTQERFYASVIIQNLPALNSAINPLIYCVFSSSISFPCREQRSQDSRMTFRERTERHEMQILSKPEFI

Structure (SMILES) | Potency
O=C(/C=C/c1ccco1)NC(=S)Nc1nc(-c2ccc3ccccc3c2)cs1 | inactive
Cc1ccc(NC(=S)NNC(C)(C)C)cc1 | inactive
Cc1cccnc1NC(=O)c1c(O)c2cccc3c2n(c1=O)CCC3 | inactive
c1cncc(-c2nc(-c3ccco3)cs2)c1 | inactive
CCCN1C(=O)/C(=C\C=C2/C=CN(CC)c3ccccc32)SC1=S | inactive
Cn1nc(-c2ccc(Cl)cc2)nc2c(=O)n(C)c(=O)nc1-2 | inactive
Cc1nn(C(=O)c2cccs2)c(N)c1-c1ccccc1 | inactive
CN(C)c1ccc(N=Cc2ccco2)cc1 | inactive
CN(C)C(=S)N=Nc1[nH]c2ccccc2c1O | inactive
Cc1nn(C)cc1/C=N/NC(=S)Nc1ccccc1 | inactive
Cc1ccc(Nc2cc(C)nn2-c2nc(C)cc(C)n2)cc1 | inactive
CC(=O)c1sc(-c2ccccc2)cc1NS(=O)(=O)c1ccccc1 | inactive
c1ccc(-c2ccc(-c3nc(-c4cccnc4)no3)cc2)cc1 | inactive
CCCCCN1C=CC=C/C1=C\C=C(C#N)C#N | inactive
Cc1cc(OCC(=O)c2ccc(Br)cc2)ccc1N1C(=O)CCC1=O | inactive
NC(=O)OCC(COC(N)=O)c1ccccc1 | inactive

Structure (SMILES) | Potency
CC(=O)c1sc(N/N=C\c2ccccc2O)nc1C | 1120 nM (active)
Cc1nnc(NC(=O)c2cccc(S(=O)(=O)N3CCc4ccccc43)c2)s1 | inactive
N#CC(C#N)=c1ccc2c(c1)NC1(CCCCC1)N=2 | inactive
O=C(Nc1nccs1)C1CCCN1S(=O)(=O)c1ccc(Cl)cc1 (configuration not stated) | inactive
CCOC(=O)c1cnc(-n2nc(C)cc2C)nc1NC1CCCC1 | 2820 nM (active)
O=C1Nc2ccc(S(=O)(=O)N3CCCC3C(=O)O)c3cccc1c23 (configuration not stated) | inactive
COc1ccc(-c2cc(N)n(S(=O)(=O)c3c(F)c(F)c(F)c(F)c3F)n2)cc1OC | 7080 nM (active)
O=c1cc(CNCCCO)c2ccccc2[nH]1 | inactive
Cc1ccc(-c2ccc(/C=C3\C(=O)ON=C3c3ccccc3)o2)c([N+](=O)[O-])c1 | 2820 nM (active)
CCN(CC)S(=O)(=O)c1ccc2c(c1)nc(SC(C)C(N)=O)n2-c1ccc(OC)cc1 (configuration not stated) | inactive
O=C(N1CCOCC1)C1(c2ccc(Cl)cc2)CCCC1 | inactive
C=CCNC(=O)/C(C#N)=C/c1cn(-c2ccccc2)nc1-c1ccc(OC)c([N+](=O)[O-])c1 | inactive
CCC(c1nnnn1C1CCCC1)N1CCN(c2ccccc2)CC1 (configuration not stated) | inactive
Cc1cc2nc3ccc(=[N+](C)C)cc-3sc2cc1N | inactive
Cc1cccc(-c2nnc(SCc3cc(=O)[nH]c4ccccc34)n2C)c1 | inactive
CC1CCCc2sc3nc(N4CCN(CCO)CC4)n4ncnc4c3c21 (configuration not stated) | inactive
